PubChem BioAssay AID1159580 (chemical genetic matrix, 2015)
About 2,000 (36%) of roughly 5,500 compounds were called active. Another 18% or so got no clear call; they are omitted. No stated cut-off is given here; in the data, active means normalized growth mostly below about 0.91 (no sharp cut-off); inconclusive means no clear call, values can overlap the other calls; inactive means mostly above about 0.92. Some of the results follow.

Assay: chemical genetic growth profiling, strain panel (AID 1159580);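 further: tested at 20 µM; growth read once vehicle control cultures reached saturation at 30 °C; 1 = growth at the plate median or of vehicle wells; lower values mean less growth of the strain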
Conditions: growth OD

Measured: normalized growth

Nc1ccc(C(=O)NCC(=O)O)cc1
inactive: S. cerevisiae deletion strains, locus YKL009W, strain mrt4, hits give low values 1.02 | S. cerevisiae deletion strains, locus YKL068W, hits give low values 1 | S. cerevisiae deletion strains, locus YKL085W, strain MDH1 (second series), hits give low values 1.01 | S. cerevisiae deletion strains, locus YKL085W, strain MDH1, hits give low values 1.01 | S. cerevisiae deletion strains, locus YKL160W, strain elf1, hits give low values 1.04 | S. cerevisiae deletion strains, locus YKL190W, strain CNB1, hits give low values 1 | S. cerevisiae deletion strains, locus YKR001C, strain vps1, hits give low values 1.02 | S. cerevisiae deletion strains, locus YKR026C, strain gcn3, hits give low values 1.01 | S. cerevisiae deletion strains, locus YKR091W, strain srl3, hits give low values 0.999 | S. cerevisiae deletion strains, locus YLL001W, strain dnm1, hits give low values 1 | S. cerevisiae deletion strains, locus YLL026W, hits give low values 0.997 | S. cerevisiae deletion strains, locus YLL041C, strain sdh2, hits give low values 1.01 | S. cerevisiae deletion strains, locus YLR027C, strain aat2, hits give low values 1.03 | S. cerevisiae deletion strains, locus YLR039C, strain RIC1, hits give low values 1.01 | S. cerevisiae deletion strains, locus YLR058C, strain SHM2, hits give low values 0.998 | S. cerevisiae deletion strains, locus YLR102C, strain apc9, hits give low values 1.02 | S. cerevisiae deletion strains, locus YLR113W, strain HOG1, hits give low values 0.937 | S. cerevisiae deletion strains, locus YLR221C, strain rsa3, hits give low values 1 | S. cerevisiae deletion strains, locus YLR258W, strain gsy2, hits give low values 1.03 | S. cerevisiae deletion strains, locus YLR262C, strain YPT6 (second series), hits give low values 1.02 | S. cerevisiae deletion strains, locus YLR262C, strain YPT6, hits give low values 1.04 | S. cerevisiae deletion strains, locus YLR268W, strain sec22, hits give low values 1.02 | S. cerevisiae deletion strains, locus YLR320W, strain mms22, hits give low values 1.01 | S. cerevisiae deletion strains, locus YLR330W, strain CHS5, hits give low values 1.01 | S. cerevisiae deletion strains, locus YLR342W, strain FKS1 (second series), hits give low values 0.987 | S. cerevisiae deletion strains, locus YLR342W, strain FKS1, hits give low values 1.02 | S. cerevisiae deletion strains, locus YLR357W, strain rsc2, hits give low values 1.07 | S. cerevisiae deletion strains, locus YLR370C, strain arc18, hits give low values 1.01 | S. cerevisiae deletion strains, locus YLR371W, strain rom2, hits give low values 1 | S. cerevisiae deletion strains, locus YLR384C, strain iki3, hits give low values 1.02 | S. cerevisiae deletion strains, locus YLR418C, strain cdc73, hits give low values 1.04 | S. cerevisiae deletion strains, locus YML016C, strain PPZ1, hits give low values 1 | S. cerevisiae deletion strains, locus YML032C, strain rad52, hits give low values 1.01 | S. cerevisiae deletion strains, locus YML120C, strain ndi1, hits give low values 1 | S. cerevisiae deletion strains, locus YML124C, strain tub3, hits give low values 1.01 | S. cerevisiae deletion strains, locus YMR058W, strain fet3, hits give low values 1.01 | S. cerevisiae deletion strains, locus YMR078C, strain ctf18, hits give low values 1.02 | S. cerevisiae deletion strains, locus YMR125W, strain sto1, hits give low values 1.02 | S. cerevisiae deletion strains, locus YMR129W, hits give low values 1.02 | S. cerevisiae deletion strains, locus YMR205C, strain PFK2, hits give low values 1.03 | S. cerevisiae deletion strains, locus YMR223W, strain ubp8, hits give low values 1.01 | S. cerevisiae deletion strains, locus YMR231W, strain pep5, hits give low values 1.02 | S. cerevisiae deletion strains, locus YMR263W, strain SAP30, hits give low values 1 | S. cerevisiae deletion strains, locus YMR307W, strain GAS1, hits give low values 1.03 | S. cerevisiae deletion strains, locus YNL067W, strain RPL9B, hits give low values 0.99 | S. cerevisiae deletion strains, locus YNL071W, strain lat1, hits give low values 1.03 | S. cerevisiae deletion strains, locus YNL153C, strain GIM3, hits give low values 0.973 | S. cerevisiae deletion strains, locus YNL183C, strain NPR1, hits give low values 0.908 | S. cerevisiae deletion strains, locus YNL209W, strain ssb2, hits give low values 1.01 | S. cerevisiae deletion strains, locus YNL233W, strain BNI4, hits give low values 0.986 | S. cerevisiae deletion strains, locus YNL248C, strain rpa49, hits give low values 1.02 | S. cerevisiae deletion strains, locus YNL250W, strain rad50, hits give low values 1.01 | S. cerevisiae deletion strains, locus YNL271C, strain bni1, hits give low values 1.02 | S. cerevisiae deletion strains, locus YNL298W, strain CLA4, hits give low values 1.03 | S. cerevisiae deletion strains, locus YNL307C, strain MCK1, hits give low values 1.02 | S. cerevisiae deletion strains, locus YNL322C, strain KRE1 (second series), hits give low values 1.01 | S. cerevisiae deletion strains, locus YNL322C, strain KRE1, hits give low values 0.997 | S. cerevisiae deletion strains, locus YNR049C, strain mso1, hits give low values 1.01 | S. cerevisiae deletion strains, locus YNR052C, strain pop2, hits give low values 1.02 | S. cerevisiae deletion strains, locus YOL006C, strain TOP1, hits give low values 0.96 | S. cerevisiae deletion strains, locus YOL012C, strain htz1 1.06 | S. cerevisiae deletion strains, locus YOL147C, strain pex11, hits give low values 1.01 | S. cerevisiae deletion strains, locus YOR001W, strain rrp6, hits give low values 0.986 | S. cerevisiae deletion strains, locus YOR061W, strain CKA2, hits give low values 1.01 | S. cerevisiae deletion strains, locus YOR069W, strain VPS5, hits give low values 1 | S. cerevisiae deletion strains, locus YOR070C, strain gyp1, hits give low values 1.01 | S. cerevisiae deletion strains, locus YOR080W, strain dia2, hits give low values 1.01 | S. cerevisiae deletion strains, locus YOR083W, strain WHI5, hits give low values 0.99 | S. cerevisiae deletion strains, locus YOR106W, strain vam3, hits give low values 1.04 | S. cerevisiae deletion strains, locus YOR136W, strain idh2, hits give low values 1.02 | S. cerevisiae deletion strains, locus YOR144C, strain elg1, hits give low values 1.01 | S. cerevisiae deletion strains, locus YOR184W, strain ser1, hits give low values 1.02 | S. cerevisiae deletion strains, locus YOR231W, strain MKK1, hits give low values 0.97 | S. cerevisiae deletion strains, locus YOR265W, strain rbl2, hits give low values 1 | S. cerevisiae deletion strains, locus YOR270C, strain vph1, hits give low values 1.02 | S. cerevisiae deletion strains, locus YOR290C, strain snf2, hits give low values 1.04 | S. cerevisiae deletion strains, locus YOR316C, strain cot1, hits give low values 1.02 | S. cerevisiae deletion strains, locus YPL051W, strain arl3, hits give low values 1.02 | S. cerevisiae deletion strains, locus YPL078C, strain atp4, hits give low values 1.02 | S. cerevisiae deletion strains, locus YPL106C, strain sse1, hits give low values 1.04 | S. cerevisiae deletion strains, locus YPL240C, strain hsp82, hits give low values 1.01 | S. cerevisiae deletion strains, locus YPL241C, strain CIN2, hits give low values 1 | S. cerevisiae deletion strains, locus YPL256C, strain CLN2, hits give low values 0.936 | S. cerevisiae deletion strains, locus YPR119W, strain clb2, hits give low values 1.01 | S. cerevisiae deletion strains, locus YPR141C, strain kar3, hits give low values 1.01 | S. cerevisiae deletion strains, locus YPR163C, strain tif3, hits give low values 1.01 | S. cerevisiae deletion strains, locus YPR167C, strain met16, hits give low values 1.02 | S. cerevisiae deletion strains, strain wtn01, hits give low values 1.03 | S. cerevisiae strains, strain wild type, hits give low values 0.995
